# PI5P4Ka inh = inhibitors of human PI5P4K alpha; P48426; PI5P4Kalpha enzyme, ADP-Glo luminescence, 60 min; stronger effect = lower value; max response, %; 330,000 compounds, 1.2% hits; active means max response of -50% or lower; inconclusive means between -30% and -50%; inactive means -30% or higher; further: value at the top dose of about 77 µM; on the % scale 0 is the no-effect control and ±100 the full control effect
# Target sequence (P48426 whole entry, looked up): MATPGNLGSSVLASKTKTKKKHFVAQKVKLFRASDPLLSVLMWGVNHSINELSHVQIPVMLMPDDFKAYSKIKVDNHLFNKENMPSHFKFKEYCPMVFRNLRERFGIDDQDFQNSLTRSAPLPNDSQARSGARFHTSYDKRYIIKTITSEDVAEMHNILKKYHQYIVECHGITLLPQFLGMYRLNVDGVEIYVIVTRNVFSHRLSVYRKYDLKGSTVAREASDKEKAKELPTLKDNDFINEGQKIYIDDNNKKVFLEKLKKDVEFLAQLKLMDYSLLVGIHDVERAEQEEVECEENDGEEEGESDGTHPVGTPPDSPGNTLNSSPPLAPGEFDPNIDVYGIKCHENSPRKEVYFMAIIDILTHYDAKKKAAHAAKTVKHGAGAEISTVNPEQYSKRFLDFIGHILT
#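 Human PI5P4Kalpha with substrate in 0.038 M HEPES pH 7.4, 0.28 mM EGTA, 0.1% CHAPS, 5% DMSO; reaction started with 5 microM ATP (final), 60 min at room temperature. ADP formed read by ADP-Glo luminescence.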
# JMJD2A Tudor = inhibitors of human JMJD2A Tudor domain | 390,000 compounds, 4.4% hits | O75164 | AID 504339 | AlphaScreen JMJD2A-Tudor / H3K4me3 peptide binding | Potency, µM (top dose mostly 114 µM), for inactives: top-dose activity change, negative = inhibition, most hits filed as inhibitors; further: potency means the concentration at half of the fitted maximal effect; on the % scale 0 is the no-effect control and ±100 the full control effect; nearly all actives have a fitted effect of over 50% in size
# HP1b binding inh = inhibitors of HP1-beta chromodomain binding to methylated histone tails. Potency, µM (doses to about 114 µM), without a hit: top-dose activity change, negative = inhibition, actives largely listed as inhibitors. P83916. AlphaScreen HP1-beta / biotin-H3K9me3 peptide binding. 390,000 compounds, 0.56% hits; further: potency means the concentration at half of the fitted maximal effect; nearly all actives have a fitted effect of over 70% in size
#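 HP1-beta protein (50 nM final) preincubated 30 min at room temperature with biotinylated H3(1-18)K9me3 peptide (50 nM) in PBS pH 7.4, 0.01% Tween-20, then compound added for 30 min. AlphaScreen streptavidin donor/nickel chelate acceptor beads (10 ug/mL final), 30 min dark, luminescence read.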
# PLK1 PBD inh = blocks phosphopeptide binding to human PLK1 polo-box domain | Plk1 PBD binding of FITC phosphopeptide, fluorescence polarization | Potency, µM, without a hit: max response, negative = inhibition, most hits filed as inhibitors | 360,000 compounds, 2.8% hits | AID 720504; further: potency means the concentration at half of the fitted maximal effect; series mostly up to about 57 µM; on the % scale 0 is the no-effect control and ±100 the full control effect; nearly all actives have a fitted effect of over 65% in size
# G9a block = blocks human histone lysine methyltransferase G9a; G9a H3K9 monomethylation, AlphaScreen, 2 h; Potency, µM (titrated, usually from 102 µM), for inactives: at the highest dose activity, negative = inhibition, usual class: inhibitors; 350,000 compounds, 8.8% hits; AID 504332; further: potency means the concentration at half of the fitted maximal effect; on the % scale 0 is the no-effect control and ±100 the full control effect; nearly all actives have a fitted effect of over 75% in size
# Target sequence (Q96KQ7 913-1193 limits assumed): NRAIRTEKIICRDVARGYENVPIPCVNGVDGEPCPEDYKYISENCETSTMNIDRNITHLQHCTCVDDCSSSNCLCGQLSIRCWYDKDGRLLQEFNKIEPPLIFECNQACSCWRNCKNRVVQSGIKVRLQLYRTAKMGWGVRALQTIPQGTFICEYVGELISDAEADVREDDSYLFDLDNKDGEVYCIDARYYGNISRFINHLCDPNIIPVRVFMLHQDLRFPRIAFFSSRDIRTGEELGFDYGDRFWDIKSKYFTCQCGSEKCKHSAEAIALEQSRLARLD
#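 AlphaScreen read-out: biotin-H3K9 peptide (500 nM) methylation by 20 nM enzyme with 20 uM SAM, 2 h at room temperature after 15 min compound preincubation; anti-monomethyl H3K9 antibody plus donor/acceptor beads, 10 min dark.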
# BAZ2B inh = blocks human BAZ2B; 360,000 compounds, 4.4% hits; AID 504333; Potency, µM (series often up to 114 µM), for inactives: at the highest dose activity change, negative = inhibition, hits mostly inhibitors; AlphaScreen BAZ2B-H3K14Ac peptide displacement; Q9UIF8; further: potency means the concentration at half of the fitted maximal effect; on the % scale 0 is the no-effect control and ±100 the full control effect; nearly all actives have a fitted effect of over 60% in size
#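 Inhibition is scored as reduced AlphaScreen emission. The BAZ2B/b-H3(5-23)K14Ac complex (50 nM each) in PBS pH 7.4, 0.01% Tween-20 meets compound (up to 110 uM) for 30 min at RT before bead addition.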
# An asterisk follows results filed as active; ? = inconclusive; · = not tested or not shown; [ ] = dose if it differs, or a comment. The list is not random: actives were taken first. Their share in the collection is about 12%. Unless noted, the call rests on the fitted dose curve; in most records, active means well fitted curve in the direction sought with a large enough effect; inconclusive means small, poorly fitted or top-dose-only effect, or another doubt; inactive means no such curve, though single readings can be large; an effect the other way counts as inactive or inconclusive.
SMILES,PI5P4Ka inh,JMJD2A Tudor,HP1b binding inh,PLK1 PBD inh,G9a block,BAZ2B inh
O=C(NCCc1ccc(F)cc1)c1ccc(S(=O)(=O)N2CCCC2)cc1,1.0,0.3%,63.5%,-7.8%,-9.3%[2.33 µM],9.7%
Cc1cccc(NC(=O)Cn2nc(C)c3nn(-c4ccc(Cl)cc4)c(C)c3c2=O)c1C,·,-13.6%,26.9%[57 µM],·,1.8%[59 µM],2.1%
COc1ccccc1CNC(=O)CCC1N=C2c3ccccc3N=C(SCc3ccc(C)cc3C)N2C1=O (stereo not drawn),·,-19.5%,22.7%,·,-8.0%[59 µM],-15.2%
CC1(CCc2ccccc2)NC(=O)N(CC(=O)Nc2ccccc2)C1=O (stereo not drawn),2.1,-5.7%,17.7%,6.3%,11.4%[12.7 µM],-5.5%
COc1ccc(N2CCN(C(CNS(=O)(=O)c3cc(F)ccc3F)c3cccnc3)CC2)cc1 (stereo not drawn),-5.2,?,-23.0%,-6.5%,44.7µM*,-38.0%
Cc1cc(OCC(=O)Nc2c(C(C)C)cccc2C(C)C)no1,2.0,·,·,0.3%,·,·
COc1ccc2c(CC(=O)Nc3ccc(C)cc3)coc2c1,·,-18.4%,-6.0%,·,-19.3%[59 µM],-14.8%
Cc1cc(C)c(NC(=O)C2CCCCN2C)c(C)c1 (stereo not drawn),·,-14.5%,24.7%,0.9%,89.1µM*,?
O=C1N/C(=N\S(=O)(=O)c2ccccc2)S/C1=C\c1cc([N+](=O)[O-])ccc1O,42.7,-17.4%,6.2%,26.9%,?,-19.6%
CC(C)NCC(O)COCCOc1ccc(Cl)cc1 (stereo not drawn),-0.2,-19.2%,14.0%,-4.9%,-6.5%,-11.1%
CCc1nc(N2CCN(C(=O)c3ccccc3)CC2)c(C#N)c2c1COC(C)(C)C2,2.2,23.3%[11.4 µM],11.4%,23.8µM*,-9.8%,-4.8%
O=C(CN1C(=O)/C(=C\C=C\c2ccccc2)SC1=S)Nc1ccc(F)cc1,-6.9,-22.2%,2.2%,-0.6%,-39.7%[59 µM],-28.0%
CCOc1ccc(S(=O)(=O)Nc2ccccc2C(=O)NCc2ccco2)cc1,-14.3,-30.8%,8.5%,-15.1%,50.1µM*,?
Cc1cc(C)c(OCCCNCc2ccccc2)c(Br)c1,-2.8,25.1µM*,?,-4.0%,12.6µM*,50.1µM*
CCc1ccc(OCCn2ccnc2)cc1,-0.6,28.2µM*,?,6.4%,22.4µM*,?
COc1ccc([N+](=O)[O-])cc1-n1cccc1,-4.0,?,?,-8.2%,5.3%[59 µM],50.1µM*
CCOc1ccc(NC(=O)CSc2nc3c(oc4ccccc43)c(=O)n2-c2cc(C)cc(C)c2)cc1,·,-8.7%,16.2%,·,-3.0%[59 µM],-0.6%
CCCCCC(=O)N1C[C@H](n2cc(-c3ccc(F)cc3)nn2)[C@@H](O)C[C@@H]1c1ccc(Cl)cc1,-1.2,·,·,-1.7%,·,·
Cc1ccc([N+](=O)[O-])c(OCCN2CCC(Cc3ccccc3)CC2)c1,-0.3,3.16µM*,?,-9.1%,?,22.4µM*
O=C(Cc1ccccc1)NCC(=O)Nc1cc(Cl)ccc1Cl,1.5,?,0.6%,26.7µM*,9.4%,3.1%
Cc1nc(NS(=O)(=O)c2ccc(Cl)s2)c2c3c(sc2n1)CCCC3,-0.5,-26.2%,18.2%,?,50.1µM*,-29.1%
Cn1c(N)c(C(=O)COC(=O)Cc2ccsc2)c(=O)n(C)c1=O,9.0,-8.2%,22.7%,-3.4%,44.7µM*,31.9%
O=C(COC(=O)C1CCN(S(=O)(=O)c2c(Cl)cccc2Cl)CC1)NCc1ccco1,-1.1,-21.2%,1.4%,-2.2%,50.1µM*,-8.9%
Cc1csc(CN(C)C(=O)CC2C(=O)NCCN2Cc2ccccc2C)n1 (stereo not drawn),2.9,·,·,5.3%,·,·
Nc1cc(Br)c(N)c(Br)c1,10.7,-15.3%,-3.8%,3.1%,50.1µM*,-32.2%
SMILES,PI5P4Ka inh,JMJD2A Tudor,HP1b binding inh,PLK1 PBD inh,G9a block,BAZ2B inh
CCCn1nnnc1NC(=O)c1cccs1,-5.6,?,?,-8.2%,35.5µM*,?
Oc1ccc(/C=N/Nc2cc(N3CCOCC3)nc(N3CCOCC3)n2)cc1,·,?,-38.8%,?,·,·
N#C/C(=C\c1c[nH]c2ccccc12)C(N)=O,?,-7.7%,26.0%,-2.5%,-7.8%,-13.8%
O=C1C=CC(=O)N1CCCCCCCCCCN1C(=O)C=CC1=O,-50.6*,?,?,1.19µM*,·,·
O=C(Nc1ccccc1C(=O)O)c1cccc(NS(=O)(=O)c2ccc(Br)cc2)c1,?,-10.9%,23.0%,42.3µM*,·,-2.6%
N#C/C(=C/c1ccc(Br)o1)C(N)=O,-9.0,8.6%,39.1%,-3.0%,1.4%[59 µM],-3.9%
Brc1cccc(OCCn2ccnc2)c1,-2.1,3.55µM*,-15.6%,?,8.91µM*,39.8µM*
CN(C)c1ccc(NC(=O)CN2CCN(CC(=O)Nc3ccc(Br)cc3)CC2)cc1,·,-22.6%,20.3%[57 µM],·,8.91µM*,-14.7%
COc1ccc(N2CCN(C(=O)C(=O)c3c[nH]c4ccccc34)CC2)cc1,-3.8,?,-9.3%[57 µM],-12.4%,44.7µM*,?
COc1ccc(-n2sc3ccc(F)cc3c2=O)cc1,-86.7*,11.2µM*,-5.1%,2.67µM*,0.0%[0.501 µM],8.91µM*
C[N+]1(CC(=O)OCCCC2CCCCC2)CCCC1,-8.7,?,?,29.9µM*,56.2µM*,-24.6%
O=C(c1ccco1)N(Cc1ccccc1)Cc1ccccn1,-7.0,2.8%,54.3%,9.3%,79.4µM*,?
CCCC(=O)OC1(C(=O)CO)CCC2C3CCC4=CC(=O)CCC4(C)C3C(O)CC21C (stereo not drawn),·,·,·,·,20.5%[59 µM],·
COc1cc2c(cc1OC)/C(=C/C(C)=O)OC2,-1.5,·,·,-6.1%,·,·
COC(=O)c1ccccc1NC(=S)NC(=O)c1ccc(C)cc1,2.6,-17.7%,-9.3%,?,?,?
C/C(CCc1ccccc1)=N\NC(=S)NCCc1ccccc1,3.7,?,-22.1%,-7.9%,?,39.8µM*
CCC(NC(=O)c1ccccc1NC(=O)C(C)(C)C)C(=O)N1CC(C)OC(C)C1 (stereo not drawn),0.2,-17.7%,8.2%[57 µM],-12.2%,·,·
CC(=O)N1c2ccccc2CC1C(=O)N1CCN(c2cccc(C)c2C)CC1 (stereo not drawn),·,-1.7%,24.0%,·,-2.4%[12.7 µM],-11.5%
O=[N+]([O-])c1ccc(/C=N/Nc2ccc3ccccc3c2)o1,-5.9,7.08µM*,?,-12.4%,10µM*,8.91µM*
Cc1ccc(-c2nc3c(c(SCC(=O)Nc4cccc(C(=O)O)c4)n2)Cc2cccc(C)c2O3)cc1,·,3.16µM*,?,·,10µM*,7.08µM*

# Compound activity from PubChem BioAssay.
